Among all 5,500 compounds or so, about 2,000 (36%) were called active. Roughly 18% stayed inconclusive and do not appear here. Rule as the data show it: active = normalized growth mostly below about 0.91 (no sharp cut-off); inconclusive = no clear call, values can overlap the other calls; inactive = mostly above about 0.92. This is one part of the list.
Assay: chemical genetic growth profiling, strain panel (AID 1159580);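 also: tested at 20 µM; growth read once vehicle control cultures reached saturation at 30 °C; 1 = growth at the plate median or of vehicle wells; lower values mean less growth of the strain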
Details: growth OD

Measured: normalized growth

Cc1ccccc1OCC(O)CO (stereo not given)
inactive: S. cerevisiae deletion strains, locus YJR066W, strain TOR1, stronger effect = lower value 0.913 | S. cerevisiae deletion strains, locus YJR075W, strain HOC1, stronger effect = lower value 1.04 | S. cerevisiae deletion strains, locus YKL009W, strain mrt4, stronger effect = lower value 0.987 | S. cerevisiae deletion strains, locus YKL068W, stronger effect = lower value 0.996 | S. cerevisiae deletion strains, locus YKL085W, strain MDH1 (second series), stronger effect = lower value 1.04 | S. cerevisiae deletion strains, locus YKL085W, strain MDH1, stronger effect = lower value 1.04 | S. cerevisiae deletion strains, locus YKL160W, strain elf1, stronger effect = lower value 0.986 | S. cerevisiae deletion strains, locus YKL190W, strain CNB1, stronger effect = lower value 1.01 | S. cerevisiae deletion strains, locus YKR001C, strain vps1, stronger effect = lower value 0.991 | S. cerevisiae deletion strains, locus YKR026C, strain gcn3, stronger effect = lower value 0.928 | S. cerevisiae deletion strains, locus YKR091W, strain srl3, stronger effect = lower value 0.984 | S. cerevisiae deletion strains, locus YLL001W, strain dnm1, stronger effect = lower value 0.985 | S. cerevisiae deletion strains, locus YLL026W, stronger effect = lower value 0.983 | S. cerevisiae deletion strains, locus YLL041C, strain sdh2, stronger effect = lower value 0.985 | S. cerevisiae deletion strains, locus YLR027C, strain aat2, stronger effect = lower value 0.957 | S. cerevisiae deletion strains, locus YLR039C, strain RIC1, stronger effect = lower value 1.02 | S. cerevisiae deletion strains, locus YLR058C, strain SHM2, stronger effect = lower value 1.02 | S. cerevisiae deletion strains, locus YLR102C, strain apc9, stronger effect = lower value 0.991 | S. cerevisiae deletion strains, locus YLR113W, strain HOG1, stronger effect = lower value 0.971 | S. cerevisiae deletion strains, locus YLR221C, strain rsa3, stronger effect = lower value 0.982 | S. cerevisiae deletion strains, locus YLR258W, strain gsy2, stronger effect = lower value 0.98 | S. cerevisiae deletion strains, locus YLR262C, strain YPT6 (second series), stronger effect = lower value 0.973 | S. cerevisiae deletion strains, locus YLR262C, strain YPT6, stronger effect = lower value 1.02 | S. cerevisiae deletion strains, locus YLR268W, strain sec22, stronger effect = lower value 0.996 | S. cerevisiae deletion strains, locus YLR320W, strain mms22, stronger effect = lower value 0.964 | S. cerevisiae deletion strains, locus YLR330W, strain CHS5, stronger effect = lower value 1.01 | S. cerevisiae deletion strains, locus YLR342W, strain FKS1 (second series), stronger effect = lower value 1.04 | S. cerevisiae deletion strains, locus YLR342W, strain FKS1, stronger effect = lower value 0.966 | S. cerevisiae deletion strains, locus YLR357W, strain rsc2, stronger effect = lower value 0.982 | S. cerevisiae deletion strains, locus YLR370C, strain arc18, stronger effect = lower value 0.979 | S. cerevisiae deletion strains, locus YLR371W, strain rom2, stronger effect = lower value 0.992 | S. cerevisiae deletion strains, locus YLR384C, strain iki3, stronger effect = lower value 0.992 | S. cerevisiae deletion strains, locus YLR418C, strain cdc73, stronger effect = lower value 1.01 | S. cerevisiae deletion strains, locus YML016C, strain PPZ1, stronger effect = lower value 1.02 | S. cerevisiae deletion strains, locus YML032C, strain rad52, stronger effect = lower value 0.992 | S. cerevisiae deletion strains, locus YML120C, strain ndi1, stronger effect = lower value 0.965 | S. cerevisiae deletion strains, locus YML124C, strain tub3, stronger effect = lower value 0.993 | S. cerevisiae deletion strains, locus YMR058W, strain fet3, stronger effect = lower value 0.98 | S. cerevisiae deletion strains, locus YMR078C, strain ctf18, stronger effect = lower value 0.995 | S. cerevisiae deletion strains, locus YMR125W, strain sto1, stronger effect = lower value 0.953 | S. cerevisiae deletion strains, locus YMR129W, stronger effect = lower value 0.99 | S. cerevisiae deletion strains, locus YMR205C, strain PFK2, stronger effect = lower value 0.975 | S. cerevisiae deletion strains, locus YMR223W, strain ubp8, stronger effect = lower value 0.991 | S. cerevisiae deletion strains, locus YMR231W, strain pep5, stronger effect = lower value 0.988 | S. cerevisiae deletion strains, locus YMR263W, strain SAP30, stronger effect = lower value 1.03 | S. cerevisiae deletion strains, locus YMR307W, strain GAS1, stronger effect = lower value 1.09 | S. cerevisiae deletion strains, locus YNL067W, strain RPL9B, stronger effect = lower value 1.03 | S. cerevisiae deletion strains, locus YNL071W, strain lat1, stronger effect = lower value 0.977 | S. cerevisiae deletion strains, locus YNL183C, strain NPR1, stronger effect = lower value 0.919 | S. cerevisiae deletion strains, locus YNL209W, strain ssb2, stronger effect = lower value 0.984 | S. cerevisiae deletion strains, locus YNL233W, strain BNI4, stronger effect = lower value 1.04 | S. cerevisiae deletion strains, locus YNL248C, strain rpa49, stronger effect = lower value 0.977 | S. cerevisiae deletion strains, locus YNL250W, strain rad50, stronger effect = lower value 0.995 | S. cerevisiae deletion strains, locus YNL271C, strain bni1, stronger effect = lower value 0.989 | S. cerevisiae deletion strains, locus YNL298W, strain CLA4, stronger effect = lower value 0.993 | S. cerevisiae deletion strains, locus YNL307C, strain MCK1, stronger effect = lower value 0.994 | S. cerevisiae deletion strains, locus YNL322C, strain KRE1 (second series), stronger effect = lower value 0.979 | S. cerevisiae deletion strains, locus YNL322C, strain KRE1, stronger effect = lower value 1.01 | S. cerevisiae deletion strains, locus YNR049C, strain mso1, stronger effect = lower value 0.955 | S. cerevisiae deletion strains, locus YNR052C, strain pop2, stronger effect = lower value 0.991 | S. cerevisiae deletion strains, locus YOL006C, strain TOP1, stronger effect = lower value 1.11 | S. cerevisiae deletion strains, locus YOL012C, strain htz1 0.987 | S. cerevisiae deletion strains, locus YOL147C, strain pex11, stronger effect = lower value 0.992 | S. cerevisiae deletion strains, locus YOR001W, strain rrp6, stronger effect = lower value 0.963 | S. cerevisiae deletion strains, locus YOR061W, strain CKA2, stronger effect = lower value 1.02 | S. cerevisiae deletion strains, locus YOR069W, strain VPS5, stronger effect = lower value 1.01 | S. cerevisiae deletion strains, locus YOR070C, strain gyp1, stronger effect = lower value 0.969 | S. cerevisiae deletion strains, locus YOR080W, strain dia2, stronger effect = lower value 0.968 | S. cerevisiae deletion strains, locus YOR083W, strain WHI5, stronger effect = lower value 0.967 | S. cerevisiae deletion strains, locus YOR106W, strain vam3, stronger effect = lower value 0.96 | S. cerevisiae deletion strains, locus YOR136W, strain idh2, stronger effect = lower value 0.998 | S. cerevisiae deletion strains, locus YOR144C, strain elg1, stronger effect = lower value 0.99 | S. cerevisiae deletion strains, locus YOR184W, strain ser1, stronger effect = lower value 1.01 | S. cerevisiae deletion strains, locus YOR231W, strain MKK1, stronger effect = lower value 0.974 | S. cerevisiae deletion strains, locus YOR265W, strain rbl2, stronger effect = lower value 0.968 | S. cerevisiae deletion strains, locus YOR270C, strain vph1, stronger effect = lower value 0.911 | S. cerevisiae deletion strains, locus YOR290C, strain snf2, stronger effect = lower value 0.969 | S. cerevisiae deletion strains, locus YOR316C, strain cot1, stronger effect = lower value 0.992 | S. cerevisiae deletion strains, locus YPL051W, strain arl3, stronger effect = lower value 0.981 | S. cerevisiae deletion strains, locus YPL055C, strain LGE1, stronger effect = lower value 1.07 | S. cerevisiae deletion strains, locus YPL078C, strain atp4, stronger effect = lower value 0.971 | S. cerevisiae deletion strains, locus YPL106C, strain sse1, stronger effect = lower value 0.958 | S. cerevisiae deletion strains, locus YPL240C, strain hsp82, stronger effect = lower value 0.992 | S. cerevisiae deletion strains, locus YPL256C, strain CLN2, stronger effect = lower value 0.974 | S. cerevisiae deletion strains, locus YPR119W, strain clb2, stronger effect = lower value 0.997 | S. cerevisiae deletion strains, locus YPR141C, strain kar3, stronger effect = lower value 0.989 | S. cerevisiae deletion strains, locus YPR163C, strain tif3, stronger effect = lower value 0.991 | S. cerevisiae deletion strains, locus YPR167C, strain met16, stronger effect = lower value 0.998 | S. cerevisiae deletion strains, strain wtn01, stronger effect = lower value 1 | S. cerevisiae strains, strain wild type, stronger effect = lower value 1.02

Reference: PubChem BioAssay AID1159580 (chemical genetic matrix, 2015)
